# RORg inh: inhibitors of mouse ROR gamma transcriptional activity. Drosophila S2 Gal4-RORgamma UAS-luciferase reporter, 20 h. 5.4% of 310,000 active. Potency, µM (titrated, usually from 53.6 µM), for the others: at the top dose activity change, negative = inhibition, most hits filed as inhibitors. AID 2551; further: potency means the concentration at half of the fitted maximal effect; on the % scale 0 is the no-effect control and ±100 the full control effect; nearly all actives have a fitted effect of over 60% in size
# Target sequence (P51450 whole entry, looked up, the tested form may be a part): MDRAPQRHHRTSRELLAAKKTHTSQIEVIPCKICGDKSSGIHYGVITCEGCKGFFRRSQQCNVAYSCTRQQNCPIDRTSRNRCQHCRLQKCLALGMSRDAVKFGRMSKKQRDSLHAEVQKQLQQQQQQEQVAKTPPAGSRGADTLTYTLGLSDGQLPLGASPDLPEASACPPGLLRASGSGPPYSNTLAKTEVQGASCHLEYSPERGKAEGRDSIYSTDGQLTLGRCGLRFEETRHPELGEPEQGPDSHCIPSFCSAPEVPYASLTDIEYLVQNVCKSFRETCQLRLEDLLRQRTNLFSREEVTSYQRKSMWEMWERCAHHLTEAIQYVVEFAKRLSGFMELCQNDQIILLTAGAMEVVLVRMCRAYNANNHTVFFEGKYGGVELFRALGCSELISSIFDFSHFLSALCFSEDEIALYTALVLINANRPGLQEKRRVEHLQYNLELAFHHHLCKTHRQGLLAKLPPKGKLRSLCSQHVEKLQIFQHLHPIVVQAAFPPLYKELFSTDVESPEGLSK
#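 ROR gamma transcriptional activity was tracked as Gal4-UAS luciferase output in stably transfected Drosophila Schneider cells, with compound added 1 hr before 700 uM copper sulfate induction and a 20 hr ambient-temperature incubation.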
# BCR signal inh: inhibitors of chronic active B-cell receptor signaling; 0.05% of 340,000 active; ABC-DLBCL IkBa-CBG/CBR reporter, luminescence ratio, 4 h; Potency, µM (titrated, usually from 46.1 µM), without a hit: at the highest dose activity change, negative = inhibition, actives largely listed as inhibitors; active means well fitted inhibition curve with a large enough effect in the signal ratio, with a control signal flat, not every such curve was filed as active; inconclusive means small, poorly fitted or top-dose-only effect, or effect the other way, or a change in a side signal; the % refers to the signal ratio;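 further: potency means the concentration at half of the fitted maximal effect; plate controls were basal doxycycline-induced cells for no effect and cells given 10 µM MG132 for full effect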
#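 TMD8 human ABC-DLBCL cells with doxycycline-inducible IκBα–green luciferase fusion and unfused red luciferase, in 0.5% FBS medium; compounds up to 46 uM, 4 h at 37C. Green/red luminescence ratio, filter-overlap corrected, fitted to concentration-response curves.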
# MCF10A rereplic: DNA re-replication induction in MCF 10a cells. MCF 10A DNA re-replication, Hoechst nuclear intensity, 48 h. Potency, µM (top dose mostly 46.1 µM), for inactives: at the top dose activity, positive = re-replication, hits mostly activators. 2.9% of 350,000 active. AID 624296; further: potency means the concentration at half of the fitted maximal effect; % of control where 0% means no effect; nearly all actives have a fitted effect of over 50% in size
# Gal4-VP16 FLuc: counter-screen for ROR gamma inhibitors: Gal4-VP16 reporter; Drosophila S2 Gal4-VP16 UAS-luciferase, luminescence, 20 h; Potency, µM (series often up to 53.6 µM), inactives show at the top dose activity, negative = inhibition, usual class: inhibitors; 3.5% of 310,000 active; AID 2546;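 further: Gal4-VP16 expression switched on by copper sulfate through the metallothionein promoter; potency means the concentration at half of the fitted maximal effect; on the % scale 0 is the no-effect control and ±100 the full control effect; nearly all actives have a fitted effect of over 50% in size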
# Giardia killer: kills Giardia lamblia | 0.15% of 340,000 active | Giardia lamblia trophozoite viability | activity change, % at 7.66 µM, hits read low; in the data active means activity change below about -80%; inconclusive means between about -30% and that limit;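 further: parasites exposed to compound for two days anaerobically before the ATP read; on the % scale 0 is the no-effect control and ±100 the full control effect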
#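 Media and compound were dispensed first, then trophozoites at 100 cells/well; plates sat 48 hrs at 37 deg C without oxygen before ATP luminescence reagent was added and read after 15-30 min at room temperature.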
# SW480 rerep: inducers of DNA re-replication in SW480 colon cancer cells | SW480 DNA re-replication, Hoechst DNA content imaging, 48 h | Potency, µM (series often up to 46.1 µM), for the others: top-dose re-replication activation, most hits filed as activators | 1.8% of 340,000 active; further: potency means the concentration at half of the fitted maximal effect; % of control where 0% means no effect; nearly all actives have a fitted effect of over 55% in size
#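 DNA re-replication was detected as more nuclei of elevated Hoechst intensity after 48 hr exposure to compound (23 nL pinned per well of 250 cells).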
# * = called active by the depositor; ? = inconclusive; nt = not tested or not shown; [ ] = dose if it differs, or a comment. Rows were chosen to be rich in hits. Some 8.3% of all compounds tested hit in one or more screens of this group. Unless noted, the call rests on the fitted dose curve; in most records, active means well fitted curve in the direction sought with a large enough effect; inconclusive means small, poorly fitted or top-dose-only effect, or another doubt; inactive means no such curve, though single readings can be large; an effect the other way counts as inactive or inconclusive.
SMILES,RORg inh,BCR signal inh,MCF10A rereplic,Gal4-VP16 FLuc,Giardia killer,SW480 rerep
Cc1ccc(S(=O)(=O)NC(=NC(C)C)c2ccccc2)cc1,16%,-7%,0.52µM*,-1%,14,?
Clc1ccc(/C=N/Nc2nnc(-c3ncc[nH]3)c3ccccc23)cc1,1.3µM*,-1%,9%,3.2µM*,-26,23%
O=C(Nc1ccccc1)C(=O)Nc1ccccn1,2.2µM*,?,-2%,5µM*,-16,-3%
O=C(COC(=O)COc1ccc(Br)cc1)Nc1ccc2c(c1)OCCO2,nt,-11%,8%,nt,11,0%
CSc1ccccc1NC(=O)CN(C)C(=O)COc1ncnc2ccccc12,nt,-6%,-2%,nt,5,-5%
O=C(Cc1ccc2c(c1)OCCO2)N/N=C/c1ccco1,nt,0%,-4%,nt,-12,-2%
CCCn1c(SCC#N)nc2c(c1=O)C1(CCCC1)Cc1ccccc1-2,-23%,18%,?,5%,-4,2%
Cc1cc(NC(=O)c2ccccc2F)ccc1-c1nc2ccccc2s1,nt,-3%,nt,nt,nt,nt
Cc1cc(C)n(-c2nnc3c4ccccc4n(C)c3n2)n1,3.2µM*,10%,-2%,?,6,-2%
CC1=Nc2cc(C(=O)NCCN3CCOCC3)ccc2Sc2c(C)ccc(C)c21,42%,?,?,-8%,19,-10%
Cc1csc(NC(=S)NC(=O)c2ccccc2)n1,2µM*,?,-7%,3.2µM*,-25,-6%
O=C(Nc1cc(S(=O)(=O)N2CCOCC2)ccc1Cl)c1cc([N+](=O)[O-])ccc1Cl,nt,-14%,81%,nt,15,12µM*
NC(=S)N=Nc1c(O)n(Cc2ccccc2)c2ccccc12,3.2µM*,3%,15%,?,4,-7%
COc1cccc(-c2noc(-c3ccc(Br)o3)n2)c1,10%,9%,10%,0%,-11,-2%
COc1cc(OC)cc(C(=O)NC(=S)NNC(=O)[C@H]2C[C@@H]2c2ccccc2)c1,14µM*,-4%,5%,?,-5,3%
CC1CCN(C(=S)NC(=O)c2ccco2)CC1,4µM*,?,2%,6.3µM*,-13,-3%
C(=N\Nc1nc2ccccc2s1)/c1ccco1,11µM*,?,-19%,?,-2,-18%
C=CCOc1ccc(/C=N/NC(=O)CN2CCOCC2)cc1OCC,17%,-4%,-1%,-15%,5,-18%
CCn1c(C(=O)N2CCCC(C(=O)O)C2)cc2sccc21 (stereo not drawn),34%,?,2%,3%,-10,9%
CC(=O)Nc1ccc(C(=O)COC(=O)C2CC3CCCC(C2)C3=O)cc1 (stereo not drawn),nt,7%,0%,nt,9,-1%
O=C(Nc1ccc(Cl)cn1)c1cccc(F)c1,-11%,?,13µM*,-1%,-1,10µM*
COC(=O)[C@H](C)NC(=O)NCc1ccc(S(N)(=O)=O)cc1,6%,-2%,-10%,-3%,20,2%
Cc1ccc(CNC(=S)NC2CCCCC2)cc1,4µM*,-1%,16%,4µM*,5,-8%
COC(=O)c1cc(=O)n(-c2ccc(F)cc2)c(=Nc2ccc(F)cc2)s1,?,?,5.2µM*,16µM*,-27,?
COc1cc(/C=C2\SC(N)=NC2=O)ccc1OCC(=O)Nc1ccccc1C,nt,1%,113%,nt,-17,?
SMILES,RORg inh,BCR signal inh,MCF10A rereplic,Gal4-VP16 FLuc,Giardia killer,SW480 rerep
CCCn1c(Nc2nc3ccccc3n2C)nc2ccccc21,-38%,?,?,-11%,18,?
O=C(Nc1cccnc1)c1ccc([N+](=O)[O-])o1,-38%,?,7.3µM*,?,-86*,?
CC(=O)c1ccc(-c2ccc(/C=C(/Sc3n[nH]c(C)n3)C(=O)O)o2)cc1,5.6µM*,1%,?,?,?,-1%
CC(C)(C)OC(=O)CNC(=O)c1nc[nH]c1C(=O)NCc1ccccc1,7.1µM*,-9%,-5%,?,33,-4%
CCN(CC)C1CCN(C(=O)c2cc(COc3cccc4cccnc34)on2)C1 (stereo not drawn),-5%,-3%,5%,-9%,-4,-4%
N#CC1CN(C(c2ccccc2)c2ccccc2)C1,-2%,-4%,-1%,11%,4,-5%
N#C/C(=C(/O)COC(=O)CCC1CCCCC1)c1nc2ccccc2[nH]1,11µM*,-2%,?,10µM*,6,?
CCNS(=O)(=O)c1ccc(NC(=O)CC(C)c2ccccc2)cc1 (stereo not drawn),27%,0%,11%,0%,40,13%
S=C(Nc1ccccc1)Nc1nc2ccccc2n1CCOc1ccc(Cl)cc1,2.2µM*,?,?,1.8µM*,13,?
CO/N=C\[C@@H](OC)[C@H](C)/C=C\CC(=O)OC,-1%[10 µM],nt,nt,-14%[10 µM],nt,nt
Cc1ccc(S(=O)(=O)N2CCN(c3nc(-c4cncn4C)nc4ccccc34)CC2)cc1,nt,nt,nt,nt,-12,nt
CC(C)CC(=O)Nc1ccnc(-c2ccncc2)n1,-9%,5%,1%,-11%[10 µM],0,-123%
O=C(Nc1nccs1)c1csc2c1CCCC2,?,?,17%,10µM*,-10,4%
CCN(CC)c1ccc2cc(C(N)=O)c(=N)oc2c1,15%,-8%,18µM*,18%[10 µM],-2,?
CCN(CC)CCn1c(NC(=O)c2ccccc2O)nc2ccccc21,2.5µM*,?,9%,5µM*,18,1%
CCOc1cc(NC(=O)c2ccccn2)c(OCC)cc1NC(=O)c1cccc(C)c1,-22%,-2%,?,-1%,12,26%
C=C(C)CNC(=S)N/N=C1\CCCCc2ccccc21,1.4µM*,?,14%,1.8µM*,-1,1%
COC(=O)c1ccccc1NC(=S)NC(=O)COc1ccccc1,5.6µM*,-10%,-2%,11µM*,-6,4%

# Source: PubChem BioAssay
